Bioassay records as filed in PubChem.
The list is not random: actives were taken first. Their share in the collection is about 6%.
FLuc inh: qHTS Assay for Inhibitors of Firefly Luciferase; Luciferin 4-monooxygenase (Photinus pyralis), P08659; purified firefly luciferase, luminescence, 8 min; Potency, µM (doses to about 57.1 µM), without a hit: at the top dose activity change, negative = inhibition, usual class: inhibitors; actives 2.2% (n = 72,000); AID 411, 2009; note: nearly all actives have a fitted effect of over 40% in size
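Substrate buffer containing 10 uM ATP (pH 7.2 imidazole, Mg2+, KCl, detergent, BSA) is dispensed, compound pinned in, then luciferase/luciferin detector mix added. After 8 min at ambient temperature, light output is measured.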
Bst PK mod: Pyruvate Kinase; AID 361, 2006; Potency, µM; actives 1.2% (n = 51,000); purified pyruvate kinase, luminescence ATP production; ribose 5-phosphate activator present at AC10; in the data active = potency below about 11 µM; inconclusive = mostly about 12 µM to 25 µM;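 the screen sought inhibitors and activators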;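 note: scaled between full activation by ribose 5 phosphate and full inhibition by luteolin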
Tau filament bind: qHTS Assay for Tau Filament Binding; Microtubule-associated protein tau (Homo sapiens), P10636; recombinant tau filaments, thioflavin S fluorescence, 15 h; filaments grown with octadecylsulfate alongside compound; actives 2% (n = 71,000); Potency, µM (series often up to 57.1 µM), for the others: at the top dose activity change, negative = inhibition;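 note: actives lower thioflavin S fluorescence by blocking filaments or displacing dye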
Target sequence (P10636 whole entry, looked up): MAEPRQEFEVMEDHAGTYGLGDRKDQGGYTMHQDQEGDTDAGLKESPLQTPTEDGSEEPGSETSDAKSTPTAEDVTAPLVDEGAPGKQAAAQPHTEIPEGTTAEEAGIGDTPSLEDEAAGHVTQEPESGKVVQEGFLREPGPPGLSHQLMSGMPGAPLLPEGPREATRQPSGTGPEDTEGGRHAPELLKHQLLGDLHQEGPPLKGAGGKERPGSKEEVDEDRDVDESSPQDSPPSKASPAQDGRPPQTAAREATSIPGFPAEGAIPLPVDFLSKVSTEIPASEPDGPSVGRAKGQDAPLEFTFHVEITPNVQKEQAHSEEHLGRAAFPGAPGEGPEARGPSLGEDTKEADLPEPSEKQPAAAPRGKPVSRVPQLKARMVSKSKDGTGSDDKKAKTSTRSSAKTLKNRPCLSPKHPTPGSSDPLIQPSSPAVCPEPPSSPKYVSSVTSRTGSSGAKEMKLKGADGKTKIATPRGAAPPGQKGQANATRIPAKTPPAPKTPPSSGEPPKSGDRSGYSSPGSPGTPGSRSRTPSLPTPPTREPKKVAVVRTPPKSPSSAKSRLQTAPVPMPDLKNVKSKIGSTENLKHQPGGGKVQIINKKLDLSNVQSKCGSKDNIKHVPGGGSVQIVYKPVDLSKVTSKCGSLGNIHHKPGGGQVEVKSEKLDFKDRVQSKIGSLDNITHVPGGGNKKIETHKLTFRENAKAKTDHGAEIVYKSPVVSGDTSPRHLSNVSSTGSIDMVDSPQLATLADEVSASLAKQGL
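Quantitative HTS: thioflavine S signal from ODS-induced tau filaments, excited at 450 nm, emission 510 nm. Conditions: 1 uM tau, 30 uM ODS, 15 h at 37 C, pH 7.4.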
Pol III holo inh: qHTS Assay for Inhibitors of DNA Polymerase III Holoenzyme System | actives 0.25% (n = 71,000) | Potency, µM (top dose mostly 57.1 µM), inactives show top-dose activity change, negative = inhibition | reconstituted DNA polymerase III holoenzyme replication, biochemical
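Reconstituted *E. coli* holoenzyme (0.35 nM Pol III, 1 nM beta, 154 nM SSB, 2 nM primase) was preincubated with compound for 15 min at RT. Synthesis on 1.4 nM ssM13Gori ran 35 min, then was stopped with PicoGreen/EDTA and read as dsDNA fluorescence.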
15-hLO inh: qHTS Assay for Inhibitors of 15-hLO (15-human lipoxygenase); Polyunsaturated fatty acid lipoxygenase ALOX15 (Homo sapiens), P16050; purified 15hLO-1, xylenol orange hydroperoxide absorbance; Potency, µM (doses to about 57.1 µM), without a hit: at the highest dose activity change, negative = inhibition, most hits filed as inhibitors; actives 1.4% (n = 74,000); AID 887, 2007; note: nearly all actives have a fitted effect of over 55% in size
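Quantitative HTS in 25 mM Hepes pH 7.5 containing 0.01% Triton X-100: human 15hLO-1 at 40 nM, arachidonic acid at 50 uM, 6 min turnover. Product quantified via ferrous oxidation/xylenol orange, 573:405 nm absorbance ratio.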
ERK AVP block: qHTS Assay for Inhibitors of the ERK Signaling Pathway using a Homogeneous Screening Assay. HEK293-V1b, vasopressin-stimulated pERK AlphaScreen. actives 0.99% (n = 72,000). Potency, µM (titrated, usually from 57.5 µM), for the others: at the highest dose activity, negative = inhibition, actives largely listed as inhibitors. AID 995, 2007; note: nearly all actives have a fitted effect of over 55% in size
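qHTS, compounds titrated on V1b-expressing HEK293 cells. Preincubation 30 min at 37C, vasopressin 25 nM for 5 min, lysis 10 min, bead incubation 5 hr at room temperature.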
* hit, by the source's call; i = inactive; ? = inconclusive; . = no result shown; [ ] = another dose, or the depositor's remark. Unless noted, calls come from the whole dose curve; as a rule, active = well fitted curve in the direction sought with a large enough effect; inconclusive = small, poorly fitted or top-dose-only effect, or another doubt; inactive = no such curve, though single readings can be large; an effect the other way counts as inactive or inconclusive. Unless noted, % is set by controls: 0 for no effect and ±100 for the full control effect; potency is the fitted concentration of half-maximal effect.

SMILES	FLuc inh	Bst PK mod	Tau filament bind	Pol III holo inh	15-hLO inh	ERK AVP block
Cc1ccc(S(=O)(=O)CCC(=O)OCC(=O)N2CC(=O)Nc3ccccc32)cc1	-2%	.	2%	-6%	0%	-19%
CCOc1ccccc1N1CCN(Cc2cccc(OC)c2OC)CC1	.	.	.	.	-18%	.
Cc1cc(C(=O)OCC(=O)N2CCN(C(=O)c3ccco3)CC2)c(C)n1-c1ccc(F)cc1	2%	>57	10%	-2%	3%	-11%
COc1ccc(Cl)cc1-c1nc(-c2ccncc2)no1	0%	>57	1%	-5%	1%	-9%
CCCCOC(=O)c1ccc(NC(=O)c2cnccn2)cc1	-5%	>57	25µM*	-1%	-1%	-15%
Cn1c(=O)n(CCc2ccccc2)c(=O)c2c1nc1n2CCCN1Cc1ccccc1	3%	>57	-13%	4%	?	?
CCOc1cccc2cc(-c3cn4cc(C)ccc4n3)c(=O)oc12	0.16µM*	1.2*	0%	-5%	4%	-4%
Cc1nc2cnc(Oc3ccccc3)nc2n(Cc2cccs2)c1=O	0%[11.4 µM]	.	-20%	-9%	-3%	-14%
Cc1cc(/C=C\c2ccc3cc(N(C)C)ccc3[n+]2C)c(C)n1-c1ccccc1	.	.	3.2µM*	-7%[25.6 µM]	.	?
O=c1ccc2cc3c([nH]c4ccc(Br)cc43)oc-2c1O	-3%	>57	13µM*	-9%	25µM*	-25%
COc1ccc2c(=O)ccoc2c1	.	.	.	.	5%	-8%
CCCCc1nc2c(c3c1CC(C)OC3)CN(CCC(C)C)CC2 (configuration not stated)	.	.	.	.	4%[11.4 µM]	7%[11.5 µM]
COc1cccc(Cn2c(=O)c(C)nc3cnc(OCc4ccccc4)nc32)c1	1%[11.4 µM]	.	32µM*	-10%	-5%	6%
CN(C)c1ncc2nc(-c3ccc(Cl)cc3)c(=O)n(-c3ccccc3)c2n1	0%[11.4 µM]	.	46%	-6%	?	22%
COc1cccc(OC)c1/C(O)=C(\C#N)c1nc2ccccc2[nH]1	1%	>57	9%	-2%	-1%	15%
C=CCOC(=O)C(C(C)=O)C(NC(=O)OC)c1cccc(C(F)(F)F)c1 (configuration not stated)	.	.	.	.	10%[11.4 µM]	4%[11.5 µM]
Cc1ccc(-c2cc(C(=O)Nc3c(C#N)cnn3C)no2)cc1	13µM*	.	-1%	-1%	-2%	-6%
N#Cc1nc(Cc2cccc3ccccc23)oc1NCCN1CCCCC1	7.9µM*	6.3*	26%	-7%	29%	-18%
Cc1ncc(CSc2ccccc2N)c(CO)c1O	4%[11.4 µM]	.	6%[11.4 µM]	-11%[11.4 µM]	-1%[11.4 µM]	-3%[11.5 µM]
N#CC(C(=O)NCCc1ccccc1)c1nc2ccccc2nc1N1CCOCC1 (configuration not stated)	-2%	>57	2.5µM*	0%	-7%	?
CN(C)c1ccc(-c2noc(-c3ccccc3O)n2)cc1	1µM*	i	-13%	-9%	-1%	1%
Cc1occc1C(=O)Nc1cccc2ccccc12	25µM*	i	-19%	2%	-8%	3%
CS(=O)(=O)c1sc2nc(-c3cccs3)cc(-c3ccccc3)c2c1N	-1%	>57	7.9µM*	0%	?	?
Cn1cc(-c2nc3cnc(Oc4cccc(Cl)c4)nc3n(C3CC3)c2=O)c2ccccc21	0%[11.4 µM]	.	8%	-6%	9%	-43%
O=S(=O)(O)c1ccc(N=Nc2ccc3c(S(=O)(=O)O)cccc3c2O)c2ccccc12	-16%[11.4 µM]	.	-8%[11.4 µM]	-8%[11.4 µM]	-12%[11.4 µM]	-21%[11.5 µM]
SMILES	FLuc inh	Bst PK mod	Tau filament bind	Pol III holo inh	15-hLO inh	ERK AVP block
COc1ccc(OC)c(NC(=O)C2CCN(S(=O)(=O)c3c(C)noc3C)CC2)c1	3%	>57	4%	0%	-2%	21%
CCOc1ccc(/C=C/C(=O)c2cccs2)cc1	.	.	.	.	-3%[25.6 µM]	20%
Cn1c(C(=O)N2CCCC(C(=O)NCCCc3ccccc3)C2)cc2sccc21 (configuration not stated)	4%	>57	-5%	-8%	-12%	20µM*
COc1ccc(-c2nc3cnc(OC)nc3n(-c3ccccc3)c2=O)cc1	2%[11.4 µM]	.	6%	2%	20%	-11%
O=C(O)Cc1cccc2c(=O)cc(-c3ccccc3)oc12	5%[11.4 µM]	.	2%[11.4 µM]	-6%[11.4 µM]	2%[11.4 µM]	18%[11.5 µM]
Cc1nc(NCc2ccco2)c2oc3ccccc3c2n1	0%	.	2%	-3%	-1%	25µM*
COc1ccc(C(=O)Cn2nnc(-c3ccccc3-n3cnnn3)n2)cc1	-2%	4.2*	2%	-5%	0%	9%
FC(F)(F)c1ccccc1-c1nccc(-n2ccnc2)n1	-1%[2.29 µM]	.	-5%	-3%	?	-18%
N#CC(C(=O)NCc1ccccc1)c1nc2ccccc2nc1N1CCCC1 (configuration not stated)	2%	>57	61%	4%	-1%	0%
CCc1c(C)nc2cc(-c3ccc(OC)cc3)[nH]n2c1=O	20µM*	?	24%	-1%	12%	15%
COc1ccc2c(c1)OC/C(=C/c1ccc(OC)c(OC)c1)C2=O	.	.	.	.	-5%	16µM*
Nc1nc(Nc2ccccc2)nc2ccccc12	6.3µM*	5.5*	56%	-8%	?	13µM*
CC1(c2ccccn2)Nc2ccccc2-c2nc3ccccc3n21 (configuration not stated)	-28%	>57	-6%	-7%	0%	-1%
Oc1ccccc1C1=Nc2nc3ccccc3n2C(c2ccccc2)C1 (configuration not stated)	?	.	7.9µM*	11%	-18%	-14%
CCOc1ccccc1N1Cc2cc(C)c(C)cc2C1	-3%	.	7.9µM*	-2%	-25%	-4%
COc1cccc(Cn2c(=O)cnc3cnc(N(C)C)nc32)c1	1%[11.4 µM]	.	-12%	-20%	-5%	-1%
COc1cc(C(=O)Nc2nc(-c3cccs3)cs2)cc(OC)c1OC	0%	i	32%	-8%	16µM*	3.2µM*
COC(=O)C1C(=O)C2=C(CC1C)NC(C)=C(C(=O)OC1CCCCC1)C2c1ccc(N(C)C)cc1 (configuration not stated)	2%	>57	25µM*	1%	16µM*	-19%
FC(F)(F)c1cc(CN2CCCC3(CCNCC3)C2)cc(C(F)(F)F)c1	1%[11.4 µM]	.	-24%	-14%	3%	-8%
COCCCNC(=O)C(C#N)c1nc2ccccc2nc1N1CCCC1 (configuration not stated)	3%[25.5 µM]	>26	.	.	.	.
CC(O)COC(C)(C)C (configuration not stated)	.	.	-4%	-3%	4%	?
